Test results taken from PubChem BioAssay AID1159580 (chemical genetic matrix, 2015).
Screen size: about 5,500 compounds; about 2,000 (36%) were called active. Another 18% or so got no clear call; they are omitted. Rule as the data show it: active = normalized growth mostly below about 0.91 (no sharp cut-off); inconclusive = no clear call, values can overlap the other calls; inactive = mostly above about 0.92. This is one part of the list.

Experiment: chemical genetic growth profiling, strain panel (AID 1159580);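 also: tested at 20 µM; growth read once vehicle control cultures reached saturation at 30 °C; 1 = growth at the plate median or of vehicle wells; lower values mean less growth of the strain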
Settings: S. cerevisiae deletion strains, growth OD

Measured: normalized growth

O=[N+]([O-])O[C@@H]1CO[C@H]2[C@@H]1OC[C@@H]2O
inactive: locus YHR030C, strain SLT2, stronger effect = lower value 0.983 | locus YHR079C, strain IRE1, stronger effect = lower value 0.991 | locus YJL095W, strain BCK1, stronger effect = lower value 1 | locus YJR066W, strain TOR1, stronger effect = lower value 0.955 | locus YLR113W, strain HOG1, stronger effect = lower value 0.999 | locus YNL183C, strain NPR1, stronger effect = lower value 0.932 | locus YOR231W, strain MKK1, stronger effect = lower value 0.981 | locus YPL256C, strain CLN2, stronger effect = lower value 0.966
